Assay results: PubChem BioAssay (NCATS)
Results filed as inconclusive are left out. Calls of active or inactive are those of the source. Unless noted, the call rests on the fitted dose curve.

Key:
[1] = qHTS for Inhibitors of the Functional Ribonucleoprotein Complex (vRNP) of Lassa (LASV) Arenavirus: LASV Primary Screen - GLuc reporter signal (AID 1347082; calls by dose curve; tested in HEK293 reporter line; further: nearly all actives have a fitted effect of over 60% in size); conditions: LASV minigenome vRNP, Gaussia luciferase reporter; series mostly up to 57.5 µM
[2] = qHTS for Inhibitors of the Functional Ribonucleoprotein Complex (vRNP) of Lassa (LASV) Arenavirus: Viability assay - alamar blue signal for LASV Primary Screen (AID 1347083; calls by dose curve; tested in HEK293 reporter line; further: nearly all actives have a fitted effect of over 80% in size); conditions: cell viability, alamar blue fluorescence (LASV minigenome counter-screen); series mostly up to 57.5 µM
[3] = qHTS for Inhibitors of the Functional Ribonucleoprotein Complex (vRNP) of Lymphocytic Choriomeningitis Arenaviruses (LCMV): Viability assay - alamar blue signal for LCMV Primary Screen (AID 1347085; calls by dose curve; tested in HEK293 reporter line; further: nearly all actives have a fitted effect of over 80% in size); conditions: alamar blue viability counter-screen, LCMV vRNP screen cells; series mostly up to 57.5 µM
[4] = molecular target: Nucleoprotein (Lymphocytic choriomeningitis virus (strain Armstrong)) (UniProt P09992); assay: qHTS for Inhibitors of the Functional Ribonucleoprotein Complex (vRNP) of Lymphocytic Choriomeningitis Arenaviruses (LCMV): LCMV Primary Screen - GLuc reporter signal (AID 1347086); conditions: LCMV minigenome vRNP cell assay, Gaussia luciferase reporter; series mostly up to 57.5 µM; further: nearly all actives have a fitted effect of over 70% in size
Chain of Nucleoprotein (Lymphocytic choriomeningitis virus (strain Armstrong)) (P09992 whole entry, looked up): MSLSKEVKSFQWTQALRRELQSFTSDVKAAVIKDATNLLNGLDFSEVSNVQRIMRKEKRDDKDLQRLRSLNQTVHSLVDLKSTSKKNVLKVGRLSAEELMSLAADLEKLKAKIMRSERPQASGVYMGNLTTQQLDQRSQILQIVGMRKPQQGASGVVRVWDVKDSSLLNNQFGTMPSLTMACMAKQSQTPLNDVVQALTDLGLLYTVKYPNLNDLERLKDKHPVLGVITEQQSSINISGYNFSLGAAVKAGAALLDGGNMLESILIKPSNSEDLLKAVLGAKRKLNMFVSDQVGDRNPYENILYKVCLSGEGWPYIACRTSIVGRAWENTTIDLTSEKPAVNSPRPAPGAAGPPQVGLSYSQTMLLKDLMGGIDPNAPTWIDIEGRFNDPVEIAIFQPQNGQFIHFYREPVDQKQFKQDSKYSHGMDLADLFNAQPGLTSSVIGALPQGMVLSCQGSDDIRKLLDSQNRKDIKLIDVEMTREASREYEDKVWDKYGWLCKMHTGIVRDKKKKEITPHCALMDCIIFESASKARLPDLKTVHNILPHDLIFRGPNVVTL
On the % scale 0 is the no-effect control and ±100 the full control effect.

O=c1[nH]c2cc(C(F)(F)F)c(N3CCOCC3)cc2n(CP(=O)(O)O)c1=O
inactive: Potency [1] | Potency [2] | Potency [3] | Potency [4]

C/C=C(/C(=C/C)c1ccc(O)cc1)c1ccc(O)cc1
inactive: Potency [1] | Potency [2] | Potency [3] | Potency [4]

CN1CCCN(C(c2ccccc2)c2ccc(Cl)cc2)CC1 (centres undefined)
inactive: Potency [1] | Potency [2] | Potency [3] | Potency [4]

CCOCC(O)COc1ccc(NC(=O)CC[S+](C)C)cc1 (centres undefined)
inactive: Potency [1] | Potency [2] | Potency [3] | Potency [4]

c1cnc(N2CCN(Cc3ccc4c(c3)OCO4)CC2)nc1
inactive: Potency [1] | Potency [2] | Potency [3] | Potency [4]

Nc1ccn(C2CO[C@H](CO)O2)c(=O)n1 (some centres undefined)
inactive: Potency [1] | Potency [2] | Potency [3] | Potency [4]

O=C(NC1CCN(CCc2c[nH]c3ccccc23)CC1)c1ccccc1
inactive: Potency [1] | Potency [2] | Potency [3] | Potency [4]

CC(=O)N1C[C@H](O)C[C@H]1C(=O)O
inactive: Potency [1] | Potency [2] | Potency [3] | Potency [4]

CCC(=O)Nc1ccc(O)cc1
inactive: Potency [1] | Potency [2] | Potency [3] | Potency [4]

CC1(C)O[C@@H]2C[C@H]3[C@@H]4C[C@H](F)C5=CC(=O)CC[C@]5(C)[C@H]4[C@@H](O)C[C@]3(C)[C@]2(C(=O)CO)O1
inactive: Potency [1] | Potency [2] | Potency [3] | Potency [4]

CC(C(=O)O)c1ccc(CC2CCCC2=O)cc1 (centres undefined)
inactive: Potency [1] | Potency [2] | Potency [3] | Potency [4]

O=C1O[C@H]([C@@H](O)CO)C(O)=C1O
inactive: Potency [1] | Potency [2] | Potency [3] | Potency [4]

OC(CCN1CCCCC1)(c1ccccc1)c1ccccc1
inactive: Potency [1] | Potency [2] | Potency [3] | Potency [4]

O=S(=O)(c1cccc2cnccc12)N1CCCNCC1
inactive: Potency [1] | Potency [2] | Potency [3] | Potency [4]

c1ccc(C(O[C@H]2CCCN(CCc3ccc4c(c3)OCO4)C2)c2ccccc2)cc1
inactive: Potency [1] | Potency [2] | Potency [3] | Potency [4]

CC(=O)/C=C/C=C1/C2CCC(C2)C1(C)C (centres undefined)
inactive: Potency [1] | Potency [2] | Potency [3] | Potency [4]

CC1=C(CC(=O)O)c2cc(F)ccc2/C1=C\c1ccc(S(C)=O)cc1 (centres undefined)
inactive: Potency [1] | Potency [2] | Potency [3] | Potency [4]

CS(=O)(=O)c1ccc(-c2cn3ccccc3n2)cc1
inactive: Potency [1] | Potency [2] | Potency [3] | Potency [4]

Cc1ccc2c(c1)c1c3n2CCNC3CCC1 (centres undefined)
inactive: Potency [1] | Potency [2] | Potency [3] | Potency [4]

CC(C)Cn1cnc2c1c(=O)n(C)c(=O)n2C
inactive: Potency [1] | Potency [2] | Potency [3] | Potency [4]

CCN(CCCc1ccccc1)CCCc1ccccc1
inactive: Potency [1] | Potency [2] | Potency [3] | Potency [4]

O=C(Nc1ccc(C(=O)O)c(O)c1)c1ccccc1
inactive: Potency [1] | Potency [2] | Potency [3] | Potency [4]

C[C@@H]1CCC[C@H](C)N1CCCC(O)(c1ccccc1)c1ccccn1 (some centres undefined)
inactive: Potency [1] | Potency [2] | Potency [3] | Potency [4]

CC(NC(CCc1ccccc1)C(=O)O)C(=O)N1C(=O)N(C)CC1C(=O)O (centres undefined)
inactive: Potency [1] | Potency [2] | Potency [3] | Potency [4]

CN(C)C/C=C(/c1ccc(Br)cc1)c1cccnc1
inactive: Potency [1] | Potency [2] | Potency [3] | Potency [4]

CCCc1nc(C)c2c(=O)[nH]c(-c3cc(S(=O)(=O)N4CCN(CC)CC4)ccc3OCC)nn12
inactive: Potency [1] | Potency [2] | Potency [3] | Potency [4]

CC(=O)O[C@H]1C[C@@H]2CC[C@@H]3[C@H](CC[C@@]4(C)[C@H]3C[C@H]([N+]3(C)CCCCC3)[C@@H]4OC(C)=O)[C@@]2(C)C[C@@H]1N1CCCCC1
inactive: Potency [1] | Potency [2] | Potency [3] | Potency [4]

Cc1cc2c(OCC(CNC(C)(C)C)OC(=O)c3ccccc3)cccc2[nH]1 (centres undefined)
inactive: Potency [1] | Potency [2] | Potency [3] | Potency [4]

CCN[C@@H]1C[C@H](N)[C@@H](OC2OC(CN)=CCC2N)[C@H](O)[C@H]1O[C@H]1OC[C@](C)(O)[C@H](NC)[C@H]1O (some centres undefined)
inactive: activity change, negative = inhibition [1] -2.08% [at 0.757 µM] | activity change, negative = reduced viability [2] -5.5% [at 0.757 µM] | activity change, negative = lower viability [3] 0.253% [at 0.757 µM] | activity change, negative = inhibition [4] 10% [at 0.757 µM]

CC(C)NC(=O)c1ccc(C=O)cc1
inactive: Potency [1] | Potency [2] | Potency [3] | Potency [4]

Cc1cc(CC(=O)O)n(C)c1C(=O)c1ccc(Cl)cc1
inactive: Potency [1] | Potency [2] | Potency [3] | Potency [4]

CCOC(=O)c1ccc(NC(=O)CN2CCCCC2)cc1
inactive: Potency [1] | Potency [2] | Potency [3] | Potency [4]

COc1cc(OC)cc(OC)c1
inactive: Potency [1] | Potency [2] | Potency [3] | Potency [4]

O=Cc1ccccc1C=O
inactive: Potency [1] | Potency [2] | Potency [3] | Potency [4]

NS(=O)(=O)c1cc2c(cc1Cl)NC(CSCc1ccccc1)=NS2(=O)=O
inactive: Potency [1] | Potency [2] | Potency [3] | Potency [4]

CC(CC1c2ccccc2CCc2ccccc21)CN(C)C (centres undefined)
inactive: Potency [1] | Potency [2] | Potency [3] | Potency [4]

CN(CCCN1c2ccccc2CCc2ccccc21)CC(=O)c1ccc(Cl)cc1
inactive: Potency [1] | Potency [2] | Potency [3] | Potency [4]

C[C@]12CC[C@@H]3c4ccc(O)cc4CC[C@H]3[C@@H]1C[C@@H](O)[C@@H]2O
inactive: Potency [1] | Potency [2] | Potency [3] | Potency [4]

COc1ccc2c(c1)c(CC(=O)O)c(C)n2C(=O)c1ccc(Cl)cc1
inactive: Potency [1] | Potency [2] | Potency [3] | Potency [4]

CC(C)Cc1ccc(C(C)C(=O)OCc2ccccn2)cc1 (centres undefined)
inactive: Potency [1] | Potency [2] | Potency [3] | Potency [4]

CCCCC1(COC(=O)CCC(=O)O)C(=O)N(c2ccccc2)N(c2ccccc2)C1=O
inactive: Potency [1] | Potency [2] | Potency [3] | Potency [4]

CCC(=O)c1ccc(O)cc1
inactive: Potency [1] | Potency [2] | Potency [3] | Potency [4]

N/C(=N\N=C\c1ccc(Cl)cc1)N/N=C/c1ccc(Cl)cc1
inactive: Potency [1] | Potency [2] | Potency [3] | Potency [4]

CN1CC(=O)N2[C@H](c3ccc4c(c3)OCO4)c3[nH]c4ccccc4c3C[C@@H]2C1=O
inactive: Potency [1] | Potency [2] | Potency [3] | Potency [4]

CCOC(=O)N1CCC(Nc2ccc(Cl)cc2N)CC1
inactive: Potency [1] | Potency [2] | Potency [3] | Potency [4]

CC(Oc1c(Cl)cccc1Cl)C1=NCCN1 (centres undefined)
inactive: Potency [1] | Potency [2] | Potency [3] | Potency [4]

C[C@]12CC[C@@H]3c4ccc(O)cc4CC[C@H]3[C@@H]1CCC2=O
inactive: Potency [1] | Potency [2] | Potency [3] | Potency [4]

CCc1ccc(C(=O)C(C)CN2CCCCC2)cc1 (centres undefined)
inactive: Potency [1] | Potency [2] | Potency [3] | Potency [4]

CCN(CC)CCCN(c1ccccc1)C1Cc2ccccc2C1
inactive: Potency [1] | Potency [2] | Potency [3] | Potency [4]

COc1ccc(S(=O)(=O)N2c3ccc(Cl)cc3[C@@](O)(c3ccccc3Cl)[C@H]2C(=O)N2CCC[C@@H]2C(N)=O)cc1OC
inactive: Potency [1] | Potency [2] | Potency [3] | Potency [4]

CCOc1c(N2CCOCC2)cnn(C)c1=O
inactive: Potency [1] | Potency [2] | Potency [3] | Potency [4]

NNc1nnc(NN)c2ccccc12
inactive: Potency [1] | Potency [2] | Potency [3] | Potency [4]

CC(COc1ccccc1)NC(C)C(O)c1ccc(O)cc1 (centres undefined)
inactive: Potency [1] | Potency [2] | Potency [3] | Potency [4]

NCC1CCC(C(=O)Oc2ccc(CCC(=O)O)cc2)CC1 (centres undefined)
inactive: Potency [1] | Potency [2] | Potency [3] | Potency [4]

O=C(NCCCN1CCOCC1)c1ccc(Cl)cc1
inactive: Potency [1] | Potency [2] | Potency [3] | Potency [4]

CN(C)C(=O)CNC(=O)Cc1ccccc1
inactive: Potency [1] | Potency [2] | Potency [3] | Potency [4]

CCCCCCCCCCCC[N+](C)(C)Cc1ccccc1
inactive: Potency [1] | Potency [2] | Potency [3] | Potency [4]

O=c1[nH]sc2cc(Cl)ccc12
inactive: Potency [1] | Potency [2] | Potency [3] | Potency [4]

Nc1c(NC/C=C\COc2cc(CN3CCCCC3)ccn2)c(=O)c1=O
inactive: Potency [1] | Potency [2] | Potency [3] | Potency [4]

C[C@@H](O)[C@H](N)C(=O)O
inactive: Potency [1] | Potency [2] | Potency [3] | Potency [4]

CC(=O)OCC(=O)NCCCOc1cccc(CN2CCCCC2)c1
inactive: Potency [1] | Potency [2] | Potency [3] | Potency [4]

O=C1c2ccccc2C(=O)C1c1ccc(Br)cc1
inactive: Potency [1] | Potency [2] | Potency [3] | Potency [4]

O=C1c2ccccc2S(=O)(=O)N1CCCCN1CCN(c2ncccn2)CC1
inactive: Potency [1] | Potency [2] | Potency [3] | Potency [4]

CC(=O)[C@@]1(O)CC[C@H]2[C@@H]3CCC4=CC(=O)CC[C@]4(C)[C@H]3CC[C@@]21C
inactive: Potency [1] | Potency [2] | Potency [3] | Potency [4]

COc1ccc(-n2nc(CCC(=O)N(C)O)cc2-c2ccc(Cl)cc2)cc1
inactive: Potency [1] | Potency [2] | Potency [3] | Potency [4]

O=C(O)CCC(=O)c1ccc(-c2ccccc2)cc1
inactive: Potency [1] | Potency [2] | Potency [3] | Potency [4]

Cc1cc(O)c(C(C)C)cc1Cl
inactive: Potency [1] | Potency [2] | Potency [3] | Potency [4]

N=C(N)c1ccc(OCCCOc2ccc(C(=N)N)cc2)cc1
inactive: Potency [1] | Potency [2] | Potency [3] | Potency [4]

NC(=O)c1ncn([C@@H]2O[C@H](CO)[C@@H](O)[C@H]2O)c1N
inactive: Potency [1] | Potency [2] | Potency [3] | Potency [4]

CCCCN(CCN(CCCC)C(=O)N1CCOCC1)C(=O)N1CCOCC1
inactive: Potency [1] | Potency [2] | Potency [3] | Potency [4]

Nc1cc(C(F)(F)F)ccc1S
inactive: Potency [1] | Potency [2] | Potency [3] | Potency [4]

O=C(OCc1ccccc1)c1ccc(O)cc1
inactive: Potency [1] | Potency [2] | Potency [3] | Potency [4]

Cc1ncc([N+](=O)[O-])n1C
inactive: Potency [1] | Potency [2] | Potency [3] | Potency [4]

c1cc(CN2CCCCC2)cc(OCCCNc2nc3ccccc3s2)c1
inactive: Potency [1] | Potency [2] | Potency [3] | Potency [4]

CN(C)CCCOC1(Cc2ccccc2)CCCCCC1
inactive: Potency [1] | Potency [2] | Potency [3] | Potency [4]

CC(=O)OCC(=O)[C@@]1(O)CC[C@H]2[C@@H]3CCC4=CC(=O)C=C[C@]4(C)[C@H]3[C@@H](O)C[C@@]21C
inactive: Potency [1] | Potency [2] | Potency [3] | Potency [4]
